# High-throughput results (PubChem)
# Most compounds without a hit are left out; they make up all but 19% or so of the library.
# DT40 TDP1 no CPT: qHTS for Inhibitors of human tyrosyl-DNA phosphodiesterase 1 (TDP1): qHTS in cells in absence of CPT; DT40 Tdp1-/- hTDP1 cells, no CPT, ATP luminescence, 48 h; Potency, µM (titrated, usually from 46.2 µM), without a hit: at the highest dose activity change, negative = growth inhibition, most hits filed as inhibitors; actives 15% (n = 420,000); AID 686978, 2013; also: potency is read from the fitted curve at half-maximal effect; % is scaled to controls: 0 for no effect and ±100 for the full control effect; nearly all actives have a fitted effect of over 55% in size
#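 Cells were dispensed at 400 per well, compounds added by pin tool, plates incubated ≥48 hr at 37 °C, then CellTiter-Glo added for 30 min at room temperature before luminescence reading. Line: DT40 Tdp1-/- complemented with hTDP1; camptothecin omitted.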
# S-ASM inh: inhibitors of human secretory acid sphingomyelinase. P17405. placental ASM, HMU-PC fluorogenic substrate, 60 min. Potency, µM (series often up to 57.5 µM), inactives show at the top dose activity change, negative = inhibition, most hits filed as inhibitors. actives 0.006% (n = 340,000). AID 504937; also: potency is read from the fitted curve at half-maximal effect
# Target sequence (P17405 47-631 limits assumed): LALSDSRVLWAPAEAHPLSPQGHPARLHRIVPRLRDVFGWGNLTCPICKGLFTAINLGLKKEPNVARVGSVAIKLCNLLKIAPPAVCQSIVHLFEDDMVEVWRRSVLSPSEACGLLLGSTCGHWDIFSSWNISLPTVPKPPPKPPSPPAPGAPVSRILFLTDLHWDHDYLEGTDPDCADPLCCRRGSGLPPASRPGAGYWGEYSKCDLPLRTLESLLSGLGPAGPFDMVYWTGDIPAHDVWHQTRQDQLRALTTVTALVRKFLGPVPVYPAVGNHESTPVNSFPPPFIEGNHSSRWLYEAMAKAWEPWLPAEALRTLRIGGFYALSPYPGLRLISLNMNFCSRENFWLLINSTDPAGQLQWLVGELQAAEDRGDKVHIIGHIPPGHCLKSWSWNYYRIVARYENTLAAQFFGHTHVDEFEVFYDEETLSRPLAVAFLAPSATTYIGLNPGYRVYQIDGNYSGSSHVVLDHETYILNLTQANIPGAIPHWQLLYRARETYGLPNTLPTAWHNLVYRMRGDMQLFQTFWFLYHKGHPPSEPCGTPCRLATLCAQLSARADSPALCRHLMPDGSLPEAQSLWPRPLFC
#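 HMU-PC0 cleavage (9 uM final) by human placental ASM, 60 min at 37 °C following 10 min compound exposure at RT; stopped at pH 10, fluorescence Ex 386/Em 447 nm.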
# TGFb inhibitor: blocks TGF-b signaling. HepG2 CAGA-GFP TGF-b/SMAD3 reporter, GFP fluorescence, 18 h; TGF-beta stimulated, 500 pg/mL final. Potency, µM (series often up to 46.1 µM), without a hit: at the top dose activity, negative = inhibition, usual class: inhibitors. actives 1.2% (n = 410,000). AID 588855; also: potency is read from the fitted curve at half-maximal effect; % is scaled to controls: 0 for no effect and ±100 for the full control effect; nearly all actives have a fitted effect of over 65% in size
#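 GFP signal (ex488/em500-530) from TGF-beta-stimulated HEPG2 CAGA-GFP cells, 500 pg/mL final, 18 h at 37 degrees C in DMEM plus 1% FBS, normalized to unstimulated and DMSO-stimulated controls.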
# IL-1B inflam inh: blocks inflammasome-driven IL-1 beta release | activity change, % at 57.5 µM | THP-1 LPS/ATP IL-1B secretion, AlphaLISA, 16 h; active compounds read low | AID 743279 | actives 4.7% (n = 360,000); in the data active = activity change below about -50%; inconclusive = mostly about -30% to -49%; also: % is scaled to controls: 0 for no effect and ±100 for the full control effect
#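 THP-1 cells pretreated 1 hr with compounds (up to 57.5 uM final), then stimulated with LPS (250 ng/mL final) plus ATP (1.25 mM final); secreted IL-1B measured by AlphaLISA after 16 hr, decreased signal indicating inhibition.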
# HepG2 tox-1: HepG2 cytotoxicity, counter-screen for TGF-b inhibitors. HepG2 CAGA-GFP viability, ATP luminescence, 18 h. Potency, µM (top dose mostly 46.1 µM), for the others: at the highest dose activity change, negative = cytotoxicity, usual class: cytotoxic. actives 0.76% (n = 410,000); also: potency is read from the fitted curve at half-maximal effect
#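 HepG2 CAGA-GFP cells (1000/well, DMEM with 1% FBS) received compound, then TGF-beta at 500 pg/mL final, and were incubated 18 hours at 37 degrees C. Viability was read by CellTiter-Glo luminescence. Media-only wells were set as complete cell-killing and DMSO as no toxicity.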
# TDP1 cell CPT: growth inhibition of DT40 Tdp1-/-;hTDP1 cells with camptothecin (screen for TDP1 inhibitors). chicken DT40 Tdp1-/-;hTDP1 cells + 20 nM CPT, ATP luminescence, 48 h. actives 12% (n = 420,000). Potency, µM (highest dose often 46.2 µM), for the others: at the highest dose activity change, negative = growth inhibition, actives largely listed as inhibitors; also: potency is read from the fitted curve at half-maximal effect; % is scaled to controls: 0 for no effect and ±100 for the full control effect; nearly all actives have a fitted effect of over 55% in size
#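 Cell growth measured by CellTiter-Glo luminescence after a minimum 48 h, 37 C compound exposure with 20 nM CPT in Tdp1-knockout DT40 cells stably expressing hTDP1, seeded 400/well; qHTS titration format.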
# TGFb CAGA inh: confirmation of TGF-b signaling inhibitors in HepG2 reporter cells | shares compounds with TGFb inhibitor | actives 63% (n = 1,600) | Potency, µM (doses to about 46.1 µM), inactives show top-dose activity, negative = inhibition, actives largely listed as inhibitors | HepG2 CAGA-GFP TGF-b reporter, GFP fluorescence, 18 h; cells stimulated with TGF-beta, 500 pg/mL; also: potency is read from the fitted curve at half-maximal effect; % is scaled to controls: 0 for no effect and ±100 for the full control effect; nearly all actives have a fitted effect of over 65% in size
# HepG2 tox-2: HepG2 cytotoxicity, TGF-b inhibitor counterscreen. Potency, µM (series often up to 46.1 µM), without a hit: at the top dose activity, negative = cytotoxicity, hits mostly inhibitors. shares compounds with TGFb inhibitor. AID 720535. HepG2 CAGA-GFP viability, ATP luminescence, 18 h; cells stimulated with TGF-beta, 500 pg/mL. actives 27% (n = 1,600); also: potency is read from the fitted curve at half-maximal effect; % is scaled to controls: 0 for no effect and ±100 for the full control effect; nearly all actives have a fitted effect of over 70% in size
# CCL64 TGFb inh: orthogonal confirmation of TGF-b inhibitors in CCL64 cells | shares compounds with TGFb inhibitor | Potency, µM (titrated, usually from 46.1 µM), for the others: at the highest dose activity, negative = inhibition, actives largely listed as inhibitors | CCL64 CAGA-GFP reporter, TGF-b stimulated, GFP fluorescence, 18 h | AID 720536 | actives 41% (n = 1,600); also: potency is read from the fitted curve at half-maximal effect; nearly all actives have a fitted effect of over 65% in size
# COP TGFb inh: blocks TGF-b signaling in HepG2 COP reporter. Potency, µM (series often up to 46.1 µM), inactives show at the top dose activity, negative = inhibition, actives largely listed as inhibitors. actives 3% (n = 1,600). HepG2 COP-GFP TGF-b reporter, GFP fluorescence, 18 h; cells stimulated by added recombinant TGF-beta. shares compounds with TGFb inhibitor; also: potency is read from the fitted curve at half-maximal effect; nearly all actives have a fitted effect of over 70% in size
# Active calls of the source: *; i = inactive; ? = inconclusive; nt = not tested or not shown. Unless noted, calls follow the shape of the dose curve; as a rule, active = well fitted curve in the direction sought with a large enough effect; inconclusive = small, poorly fitted or top-dose-only effect, or another doubt; inactive = no such curve, though single readings can be large; an effect the other way counts as inactive or inconclusive.
SMILES,DT40 TDP1 no CPT,S-ASM inh,TGFb inhibitor,IL-1B inflam inh,HepG2 tox-1,TDP1 cell CPT,TGFb CAGA inh,HepG2 tox-2,CCL64 TGFb inh,COP TGFb inh
C=CC[C@H](CC(=O)NCCO)C(=O)N[C@@H](C)COC(=O)[C@@H](CC=C)CC(=O)OC(C)(C)C,-13%,4%,12%,5,-4%,-17%,nt,nt,nt,nt
O=C(NCCC1=CCCCC1)c1ccc2c(c1)ncn2-c1ccc(F)c(F)c1,-29%,nt,?,nt,-15%,?,nt,nt,nt,nt
COC(=O)c1ccc(CSc2ccc3nnc(-c4ccccn4)n3n2)o1,?,3%,1%,10,-9%,-13%,nt,nt,nt,nt
O=C(Nc1ccc(N2CCN(C(=O)c3ccccc3)CC2)cc1)c1ccc([N+](=O)[O-])o1,1.8µM*,-12%,5.6µM*,-96*,13µM*,2.1µM*,7.3µM*,23µM*,?,-21%
COc1ccccc1NC(=O)c1oc2ccc(C)cc2c1C,?,-10%,6%,14,6%,?,nt,nt,nt,nt
O=C1Cc2c([nH]c3ccc([N+](=O)[O-])cc23)-c2ccccc2N1,1.8µM*,-8%,0.5µM*,-99*,21%,1.8µM*,0.16µM*,0.29µM*,1.3µM*,-11%
CC(NC(=O)COc1ccccc1)C(=O)N1CCN(c2ccccc2)CC1 (stereo not drawn),?,1%,-3%,-15,-13%,-7%,nt,nt,nt,nt
O=C(Cc1ccc(S(=O)(=O)N2CCOCC2)s1)Nc1ccccc1Br,-5%,-2%,14%,11,31%,-4%,nt,nt,nt,nt
Cc1cc(C)c2cc(C(=O)N3CCC(C(=O)c4ccc(F)cc4)CC3)[nH]c2c1,21µM*,-10%,11µM*,?,-6%,?,9.2µM*,-24%,?,14%
COc1ccc(C2c3c(-c4ccc(F)cc4)n[nH]c3C(=O)N2c2ccccc2)cc1OC (stereo not drawn),?,nt,-3%,nt,1%,?,nt,nt,nt,nt
COc1cccc2c1C(=O)c1c(O)c3c(c(O)c1C2=O)C[C@](O)(C(C)=O)C[C@H]3O[C@@H]1C[C@@H](N)[C@@H](O)[C@@H](C)O1,0.092µM*,?,1µM*,?,-86%,0.1µM*,1µM*,0.52µM*,4.1µM*,?
O=C(Nc1cccc(-c2csc(Nc3ccc(Cl)cc3)n2)c1)c1cc([N+](=O)[O-])cc(C(F)(F)F)c1,18µM*,4%,20µM*,-27,-22%,18µM*,8.2µM*,?,5.8µM*,45%
O=C(COc1ccc(Cl)cc1Cl)NCCN1CCCC1,13%,nt,4%,-23,-21%,-14%,nt,nt,nt,nt
O=C(Cc1ccc(Br)cc1)NC1CCCc2ccccc21 (stereo not drawn),?,0%,5%,8,-13%,?,nt,nt,nt,nt
Cn1c(=O)c(C(=O)NCCc2ccccc2)c(O)c2ccccc21,-29%,-3%,3%,42,-8%,-24%,nt,nt,nt,nt
C/C(=N\NC(=O)COc1ccccc1-c1ccccc1)c1ccccn1,2.6µM*,-5%,11µM*,-7,-18%,2.6µM*,9.2µM*,?,?,-8%
Oc1c(C(c2ccccn2)N2CCCCC2)cc(Cl)c2cccnc12 (stereo not drawn),10µM*,0%,7.9µM*,79,-41%,18µM*,?,?,?,0%
CCC(C(=O)OC)(C(=O)OC)c1ccc([N+](=O)[O-])cc1,-1%,-2%,3%,10,-9%,-1%,nt,nt,nt,nt
COc1ccc(NC(=O)Nc2ccc3c(c2)C(=O)N([C@H](C)CO)C[C@H](C)[C@@H](CN(C)C(=O)NC(C)C)O3)cc1,-15%,0%,7%,21,5%,3%,nt,nt,nt,nt
CCCn1nc2cc(C(=O)NCCc3cccs3)ccc2c1OCC,18µM*,32%,?,-7,-12%,-16%,-26%,-5%,-22%,-11%
Cc1cccc(NS(=O)(=O)c2ccc(-c3cnc(C4CC4)o3)cc2)c1C,0.01µM*,-21%,14µM*,84,-25%,0.0073µM*,1.8µM*,?,4.1µM*,18%
COc1ccc(CN(CC(=O)NCCc2ccccc2)C(=O)CCC(=O)Nc2cc(C)ccn2)cc1,-16%,-1%,1%,21,-3%,-4%,nt,nt,nt,nt
COc1cccc(C2c3cc4c(cc3OC(NNC(N)=O)C2C)OCO4)c1O (stereo not drawn),4.1µM*,-1%,10µM*,33,3%,4.6µM*,8.2µM*,-19%,?,-15%
O=C(N/N=C/c1ccc(O)cc1)c1cc(-c2ccccc2)nc2ccccc12,?,?,1%,26,-19%,?,nt,nt,nt,nt
O=C(NNC(=O)c1ccc([N+](=O)[O-])o1)c1ccccc1,?,-2%,7.9µM*,-15,-26%,?,16µM*,18µM*,3%,52%
CCC1=C(CC2NCCc3ccccc32)CC2c3cc(OC)c(OC)cc3CCN2C1 (stereo not drawn),1.6µM*,11%,2.8µM*,-92*,-29%,1.2µM*,1.5µM*,?,5.2µM*,22%
CC(=O)Nc1cccc(NC(=O)c2ccc3c(c2)CCN3S(=O)(=O)c2ccccc2)c1,?,-7%,-1%,?,-22%,?,nt,nt,nt,nt
